# The whole screen tested about 270,000 compounds, of which about 1,100 (0.41%) were called active. Inconclusive results (about 3%) are left out. Calls follow the shape of the full dose curve. The list comes from a sample in which actives are over-represented; it also holds similar structures and randomly drawn compounds.
# Assay: qHTS Assay for Inhibitors of Influenza NS1 Protein Function; also: actives are rising curves; nearly all actives have a fitted effect of over 50% in size
# Details: series mostly up to 46.1 µM; activity, positive = more growth: at the top concentration
# Description: NIH Chemical Genomics Center [NCGC]
# NIH Molecular Libraries Probe Centers Network [MLPCN]
# Assay Submitter (PI): Daniel Engel
# Influenza is a world-wide public health problem and emerging forms of the virus have the potential to cause a pandemic of equal or greater magnitude to the outbreaks recorded in 1918, 1957 or 1968. Vaccine development is proceeding and there also exist two classes of anti-influenza compounds. However these therapeutic modalities are neither fully effective nor widely enough available to fulfill global needs. In addition their potential usefulness against newly emergent strains is not known. Efforts are needed to develop novel agents against influenza virus, including broad-spectrum agents. Identification of small molecules that inhibit NS1 function either directly or by interfering with specific cellular pathways may be a key to increasing our defense against the virus.
# We have miniaturized and optimized a cell based assay in which NS1 from influenza A is expressed in the budding yeast S. cerevisiae. NS1 is a multi-functional protein that counters the host innate immune response and facilitates viral versus cellular gene expression. Expression of NS1 causes a pronounced slow growth phenotype in yeast due to its intrinsic molecular activities. Small molecules that suppress the slow growth phenotype can be identified by a straightforward growth recovery assay using optical density (OD) as the measurement. The same yeast strain not expressing NS1 was used as positive control in the yeast growth recovery assay.
# The yeast S. cerevisiae control and NS1 expressing cells were kindly supplied by laboratory of Dr. Daniel Engel, University of Virginia. Yeast starter cultures were stored in single use aliquots at -80C.
# 1. Yeast culture medium per liter: 1.2 g Yeast Nitrogen Base (w/out amino acids and Ammonium Sulphate), 5.0g Ammonium Sulphate, 0.77g -URA DO (drop-out) Supplement, adjust pH to 6.0. Adjust to 2% glucose prior to inoculating with yeast.
# 2. Yeast assay medium: 1.2 g Yeast Nitrogen Base (w/out amino acids and Ammonium Sulphate), 5.0g Ammonium Sulphate, 0.77g -URA DO (drop-out) Supplement, adjust pH to 6.0. Adjust to 2% D-galactose prior to inoculating with yeast.
# 1. Inoculate 100 mls of yeast culture medium with 1 ml of frozen yeast aliquote. Incubate overnight at 30C, 250RPM.
# 2. Harvest overnight culture at 4000 RPM and wash pellet with 15 mls H2O 3x.
# 3. Re-suspend washed pellet in 10 mls of yeast assay medium.
# 4. Prepare a 1:100 dilution of re-suspended culture in yeast assay medium.
# 5. Dispense 3.5 ul per well of reagents in step 4 in columns 2-48 in a black clear bottom 1536 well plate.
# 6. Dispense 3.5 ul per well of yeast assay medium in column 1 only.
# 7. Transfer 23 nl of compound per well.
# 8. Dispense 3.5 ul per well of yeast assay medium in columns 1-48.
# 9. Read plate using Viewlux protocol for optical density 600 (OD600) using excitation filter 600nm.
# Potency is read from the fitted curve at half-maximal effect.
Structure (SMILES),"activity, positive = more growth",Potency
CC(C(=O)NC1CCCCC1)N1C(=O)c2cccc3cccc1c23 (stereo not given),4.31% (inactive),
Clc1cccc(N=C2NN=C(c3ccc4c(c3)OCCO4)CS2)c1,13.9% (inactive),
Cc1cccc(NC(=O)c2ccc3c(=O)n(CC4CCCO4)c(=S)[nH]c3c2)c1 (stereo not given),-0.15% (inactive),
CCOc1ccc(Nc2nc(Cl)nc(N3CCN(c4ccc(OC)cc4)CC3)n2)cc1,,10 µM (active)
CCCOC1CCCN(C(=O)c2cc(COc3cncc(Cl)c3)on2)C1 (stereo not given),-16.5% (inactive),
COc1cccc(CN(C)CC(O)COC(c2ccccc2)c2ccccc2C)c1 (stereo not given),2.51% (inactive),
COc1ccc(/C=C2\SC(=O)N(CCC(=O)NCCCn3ccnc3)C2=O)cc1,-0.375% (inactive),
O=C(N/N=C\c1cc2c(cc1Cl)OCO2)c1ccc(Br)s1,-1.29% (inactive),
COCn1c(COc2ccccc2)nc2ccccc21,-9.61% (inactive),
Cc1nonc1C1CCCN1C(=O)c1cc(COc2cccc(C(F)(F)F)c2)on1 (stereo not given),1.92% (inactive),
Cc1cc(C)c(SCCc2ccncc2)c(C)c1,-40.4% (inactive),
Cc1cnc(NC(=O)c2ccc(Cl)nc2)s1,-1.39% (inactive),
COC(=O)C1=C(C)N=C2SC(C)C(=O)N2C1/C=C/c1ccccc1 (stereo not given),,11.2 µM (active)
O=S1(=O)CCOC[C@H](CC2CCCCC2)N1Cc1ccc(F)cc1,-5.09% (inactive),
COCCCNC(=S)N1CCN(c2nc(-c3cccc(OC)c3)cs2)CC1,2.39% (inactive),
Cc1ccc(NC(=S)NCCc2ccc(Cl)cc2)c(C)c1,-44.7% (inactive),
CN(CCO)c1ccc(/C=N/Nc2nncc3ccccc23)cc1,-0.974% (inactive),
Clc1ccccc1CSc1nnc(-c2ccco2)c(-c2ccco2)n1,10.7% (inactive),
COc1ccc(/C=C2\SC(=O)N(CCC(=O)NC3CCS(=O)(=O)C3)C2=O)cc1 (stereo not given),-18.3% (inactive),
CN(c1ccc(O)cc1)c1nc(-c2cccnc2)cs1,-47.4% (inactive),
COc1ccc2[nH]c(C(=O)N/N=C/c3cc(OC)c(OC)c(OC)c3)cc2c1,-2.63% (inactive),
COc1cccc(-c2nc(CS(=O)CC(=O)NCc3ccc(F)cc3)c(C)o2)c1 (stereo not given),6.23% (inactive),
CC(C)c1ccc(OCC(=O)N2CCN(C)CC2)c(Br)c1,-5.71% (inactive),
Cc1ccc(CSc2nsc(C)c2C#N)cc1,-1.63% (inactive),
O=C(NCCCN1CCOCC1)c1ccc2c(c1)N(Cc1cccc(F)c1)C(=O)c1ccccc1S2,2.04% (inactive),
O=C(/C=C/c1ccco1)NC(=S)Nc1ccccc1Br,13.4% (inactive),
COc1ccccc1NC(=O)C1CCN(C(=O)c2ccc(C(C)(C)C)cc2)CC1,3.23% (inactive),
CC(C)(C)c1ccc(CN2C(=O)c3ccccc3S2(=O)=O)cc1,-6.88% (inactive),

Structure (SMILES),"activity, positive = more growth",Potency
O=C(Nc1nnc(C2=COCCO2)o1)c1ccc([N+](=O)[O-])s1,-17.1% (inactive),
CCc1ccc(C(=O)OCC(=O)Nc2cccc(S(=O)(=O)NC3=NCCCCC3)c2)cc1,-22% (inactive),
CCc1ccc(S(=O)(=O)Nc2cc3c(cc2N2CCCCC2)n(C)c(=O)c(=O)n3C)cc1,,2.82 µM (active)
OC(COc1ccc2ccccc2c1)CN1CCOCC1 (stereo not given),1.77% (inactive),
Cc1cc(C)nc(NC(=O)C(C)N2C(=O)c3ccccc3C2=O)n1 (stereo not given),3.33% (inactive),
Cc1ccc(-c2ccc(=O)n(CC(=O)NCCCN3CCCCC3)n2)cc1,,3.55 µM (active)
CCCc1[nH]nc2c1C(c1ccc(Br)s1)C(C#N)=C(N)O2 (stereo not given),,2.51 µM (active)
COc1ccc(CCc2nc(-c3cccs3)no2)cc1,-25.1% (inactive),
CC(=O)Nc1ccc(OCC(O)CN2CCN(c3ccccc3Cl)CC2)cc1 (stereo not given),-6.58% (inactive),
O=C(Cc1ccc(Cl)cc1)NC(=S)Nc1ccccc1O,5.46% (inactive),
COCc1nc2ccccc2n1Cc1ccccc1Br,,2.82 µM (active)
Cc1nnc(NC(=O)Cn2c(=O)sc3ccccc32)s1,0.343% (inactive),
CC1CCN(C2=NC(=O)/C(=C/c3ccc(O)cc3)S2)CC1,15% (inactive),
O=S(=O)(NCc1ccc(Cl)cc1Cl)c1cccs1,-58.9% (inactive),
COc1ccc(C(=O)/C=C/c2cccnc2)c(OC)c1,-15.2% (inactive),
CCc1ccccc1S(=O)(=O)Cc1ccc(C(=O)NCCc2ccccc2)o1,5.46% (inactive),
Cc1cccc(NC(=S)NCCc2ccc(Cl)cc2)c1C,-49.7% (inactive),
O=c1[nH]nc(CSCc2ccccc2Cl)[nH]1,-9.59% (inactive),
O=C(Nc1ccc(N2CCN(C(=O)c3ccccc3)CC2)c(Cl)c1)c1cccnc1,-2.87% (inactive),
Cc1cccc(C(=O)NC(=S)N(C)C2CCCCC2)c1,-54.8% (inactive),
CCOc1ccccc1/C=N/Nc1nc2ccccc2o1,-5.44% (inactive),
O=C(CCCN1C(=O)/C(=C/c2cccs2)SC1=S)Nc1ccc(O)cc1,-5.71% (inactive),
Cc1cc2cc(CNC(=O)c3cccs3)ccc2[nH]1,,7.08 µM (active)
Cc1c(C)n(Cc2ccc(Cl)cc2)c2ccc(C(=O)NCCCN3CCOCC3)cc12,2.54% (inactive),
COC(=O)CN1C(=O)C(C)(C)Oc2ccc(C(=O)Nc3cccc(OC)c3)cc21,-9.9% (inactive),
Clc1c(OCCCn2ccnc2)ccc2ccccc12,-92.1% (inactive),
O=C1/C(=C/c2ccc(F)cc2)SC(=S)N1CCCC(=O)N1CCCCC1CCO (stereo not given),-51.5% (inactive),

# Source: PubChem BioAssay AID2326 (National Center for Advancing Translational Sciences (NCATS), 2010)
